Experimental findings from PubChem BioAssay (NCI) are described below.

About 83,000 compounds went through this panel and 20% of them were active in at least one assay; those are over-represented in the sample as a whole.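 Step 1: grow cells in 96-well plates. Step 2: add test compound at a single concentration. Step 3: incubate 48 h. Step 4: record percent growth.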 The source made the active and inactive calls. The calls were made as follows: active = growth percent below 10; inactive = the rest.

For this experiment, the system named is HL-60(TB) leukemia. Description: NCI-60 one-dose screen, 48 h (100 = growth as untreated, 0 = no growth, -100 = all killed). As to conditions: 10 µM unless noted.

`C=C(C)[C@@H]1CC[C@]2(c3nnc(-c4ccncc4)o3)CC[C@]3(C)[C@H](CC[C@@H]4[C@@]5(C)CCC(=O)NC(C)(C)[C@@H]5CC[C@]43C)[C@@H]12`: the growth is 115% (inactive).
Take `CC/C=C1/C(=O)C=C[C@@H]1C/C=C\CCCC(=O)OC`: the growth is 5.31% (active).
In the case of `COc1ccc(C(=O)COc2ccc(/C=C3\COc4ccc(OC)cc4C3=O)cc2)cc1` it was 59.4% (inactive); in that of `O=C(O)COc1ccc(OCC(=O)O)cc1`, -1.78% (active).
Consider `c1ccc2sc(SCCCn3ccnc3)nc2c1`, for which the growth is 110% (inactive).
The figure for `COc1cc(/C=C2\C(=O)Nc3ccccc32)cc(OC)c1O` is 1.88% (active).
The figure for `CCS(=O)(=O)Nc1cccc(Nc2c3cccc(C)c3nc3c(C)cccc23)c1OC` is -16.4% (active); for `COc1ccc2c(c1)C(Br)=C(CCO)C2c1ccccc1` (stereo unspecified) it is 1.04% (active); for `c1cc(-c2nnc(SSc3ncnc4nc[nH]c34)o2)ccn1` it is 18% (inactive).
Take `c1ccc2nc(N3CCOCC3)c(N3CCCCC3)nc2c1`: the growth was 98.9% (inactive).
Consider `C[C@@]1(N2C(=O)OC[C@@H]2c2ccccc2)C(=O)N([C@H](CC(=O)N2CCC(N3CCCCC3)CC2)C(=O)NCc2cccc(C(F)(F)F)c2)[C@@H]1/C=C/c1ccccc1`, for which the growth was 81% (inactive).
As for `COC1=CC(c2ccc[nH]2)=N/C1=C\c1[nH]c(C)c(C(=O)CCCCC(=O)Nc2ccccc2)c1C`, the growth was 74.9% (inactive).
As for `c1ccc(CSc2ncccc2-c2nnc(SCCN3CCOCC3)o2)cc1`, the growth was 101% (inactive).
Regarding `COc1ccc(C2CC(c3cnccn3)=NN2)cc1OC` (stereo unspecified), the growth was 46.5% (inactive).
Regarding `Cc1ccc(S(=O)(=O)c2ccc3[nH]c(=O)[nH]c(=O)c3c2)cc1`, the growth is 89.3% (inactive).
For `COc1ccc(-n2c(C)cc(-c3ccccc3)c2C)cc1`, the growth was 23.2% (inactive).
As for `COc1cc(/C=C/C(=O)c2ccc(NC(=O)CSc3nnc(-c4cc(-c5ccccc5)nc5ccccc45)n3-c3ccccc3)cc2)cc(OC)c1OC`, the growth was 84.9% (inactive).
In the case of `N=c1c2c(=N)n3c(nc2nc2n1-c1ccccc1Sc1ccccc1-2)sc1cc(Cl)ccc13` it was 50.3% (inactive); in that of `Cc1cc(C)c(/C=C2\C(=O)Nc3ccc(NC(=O)CCCCCCC(=O)NO)cc32)[nH]1`, 19.4% (inactive); in that of `O=C1NCC2CCCC1C2` (stereo unspecified), 98.6% (inactive).
On to `O=C1C=CC(=O)C2=C1CCCC2`, for which the growth is 28.7% (inactive).
The figure for `Oc1ccc(CCC2CCCC(CCc3ccc(OCCF)cc3)N2)cc1` (stereo unspecified) is 82% (inactive); for `C/C(C=O)=C\c1ccc2c(c1)OCO2` it is 102% (inactive).
In the case of `O=C(c1ccccc1)N(CCCCl)C(=O)N(CCCCl)C(=O)c1ccccc1` it was 94% (inactive).
In the case of `COc1cc2c(c(OC)c1OC)-c1ccc(N)c(=O)cc1[C@@H](NC(C)=O)CC2` it was 3.69% (active).
As for `COc1ccc2cc(-c3nn(-c4ccc(C(=O)O)cc4)cc3CO)ccc2c1`, the growth was 50.3% (inactive).
`O=C(Nc1cccc([N+](=O)[O-])c1)c1ccc(Cl)c(Cl)c1`: the growth was 87.8% (inactive).
The figure for `O=C(CCNC(=O)c1nc(-c2ccccc2)n(-c2ccc(Cl)cc2)n1)NO` is 96.8% (inactive); for `COc1cc(-c2nn(-c3ccc(NC(=O)Nc4ccc(Cl)c(C(F)(F)F)c4)cc3)cc2-c2ccncc2)ccc1Cl` it is 1.53% (active); for `CC[C@H](Nc1nc(N)nc(C)c1C#N)c1nc2cccc(NCCCCCC(=O)NO)c2c(=O)n1-c1ccccc1` it is 39.7% (inactive).
Regarding `COc1cc2ncnc(Oc3ccc(NC(=O)Nc4ccc(CN5CCOCC5)c(C(F)(F)F)c4)c4ccccc34)c2cc1OC`, the growth is -23% (active).
The figure for `COC1=CC(=O)OC(c2ccc(OC)cc2)C1` (stereo unspecified) is 78.3% (inactive); for `CC(=O)O[C@H]1[C@H](CC#CC#CC[C@@H]2C[C@]3(C)[C@H]4CC=C5[C@H]6[C@@H](C)[C@H](C)CC[C@]6(C(=O)NCCN(CCN)CCN)CC[C@@]5(C)[C@]4(C)CC[C@H]3C(C)(C)[C@H]2OC(C)=O)C[C@]2(C)[C@H]3CC=C4[C@H]5[C@@H](C)[C@H](C)CC[C@]5(C(=O)NCCN(CCN)CCN)CC[C@@]4(C)[C@]3(C)CC[C@H]2C1(C)C` it is 34.2% (inactive).
The figure for `Cc1c2cc[nH]c(=O)c2c(C)c2c1[nH]c1ccc(OC(=O)c3ccccc3)cc12` is 51.3% (inactive).
As to `O=C(CCN1CCCCC1)c1ccc(Cl)cc1`, the growth was 111% (inactive).
The figure for `Cc1cccc(C)c1NCc1nnc(-c2ccc(O)cc2)o1` is 111% (inactive).
